Laboratory results taken from PubChem BioAssay (Tox21).
Records with an inconclusive call do not appear. Active and inactive are the calls of the source. Unless noted, calls follow the shape of the dose curve; as a rule, active = well fitted curve in the direction sought with a large enough effect in the repeat runs; inconclusive = weak or mixed curves; inactive = no such curve, though single readings can be large; an effect the other way counts as inactive or inconclusive.

What was measured:
[1] = A CellTox Green Cytotoxicity Assay to monitor cytotoxicity in HepG2 cells - 8 hour (AID 1224890); also: nearly all actives have a fitted effect of over 45% in size
Procedure, shortened: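 Cells and non-lytic dye reagent are dispensed together (600 HepG2 cells/well) and incubated 5 h before DMSO compound transfer. Kinetic fluorescence is then recorded in the same wells during 40 h at 37 C.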

[2] = qHTS assay to identify small molecule antagonists of the estrogen receptor alpha (ER-alpha) signaling pathway using the BG1 cell line in the presence of 0.1 nM 17-beta-estradiol - cell viability counter screen (AID 1259241); also: nearly all actives have a fitted effect of over 40% in size
Procedure, shortened: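 The cell line endogenously expresses full-length ER-alpha and carries four EREs driving luciferase. Cells are cultured 5 days hormone-free, treated 22 hr with compounds and 0.1 nM estradiol, then viability is read by fluorescence.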

[3] = qHTS assay to identify small molecule antagonists of the androgen receptor (AR) signaling pathway using the MDA cell line in the presence of 0.5 nM R1881 - cell viability counter screen (AID 1259242); also: nearly all actives have a fitted effect of over 45% in size
Procedure, shortened: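 Steps: plate MDA-kb2 cells, rest 5 hr at 37C without CO2; pin in compounds in DMSO; add R1881 to 0.5 nM final; incubate 16 hr; add CellTiter-Fluor, 30 min; read fluorescence.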

[4] = target: Androgen receptor (Homo sapiens) (UniProt P10275); experiment: qHTS assay to identify small molecule antagonists of the androgen receptor (AR) signaling pathway using the MDA cell line in the presence of 0.5 nM R1881 (AID 1259243); also: nearly all actives have a fitted effect of over 50% in size; also: potency is read from the fitted curve at half-maximal effect
Procedure, shortened: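 Stably transfected MDA-kb2 cells express luciferase from an MMTV promoter bearing both AR and GR response elements. Compounds plus 0.5 nM R1881 (final) were incubated 16 hr at 37C without CO2, then luminescence measured.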

[5] = qHTS assay to identify small molecule HDAC inhibitors (AID 1259364); also: potency is read from the fitted curve at half-maximal effect;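 also: wild-type HCT-116 cells with endogenous class I/II HDAC activity; nearly all actives have a fitted effect of over 45% in size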
Procedure, shortened: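 Cells (HCT-116, wild type) are seeded at 1,500 per well, incubated overnight, treated with compound in DMSO for 2 hr, then developed with HDAC-Glo I/II reagent for 30 min at room temperature.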

[6] = qHTS assay to identify small molecule HDAC inhibitors - cell viability counter screen (AID 1259365); also: series mostly up to about 92 µM; nearly all actives have a fitted effect of over 50% in size
Procedure, shortened: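 Viability readout: CellTiter-Glo luminescence. Wild-type HCT-116 cells, 2hr compound treatment following overnight attachment at 37 C.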

[7] = qHTS assay to identify small molecule agonists of the sonic hedgehog signaling (Shh) pathway - cell viability counter screen (AID 1259366); also: nearly all actives have a fitted effect of over 50% in size
Procedure, shortened: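 Viability measured fluorometrically (CellTiter-Fluor, 1hr, 37C) in 3T3 Gli1-Luc reporter cells after 23hr compound exposure within a 24hr incubation at 37C/5% CO2.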

[8] = qHTS assay to identify small molecule antagonists of the sonic hedgehog signaling (Shh) pathway - cell viability counter screen (AID 1259367); also: nearly all actives have a fitted effect of over 55% in size
Procedure, shortened: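 Viability was read by CellTiter-Fluor fluorescence in the same wells, reagent added 23 hr into compound treatment and incubated 1 hr at 37C. The 3T3 Gli1-Luc reporter cells (2,000/well) received conditioned medium after compound and ran 24 hr.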

[9] = qHTS assay to identify small molecule agonists of the sonic hedgehog signaling (Shh) pathway (AID 1259368; calls by dose curve;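 also: NIH/3T3-derived 3T3Gli1-Luc cells carrying a stable Gli1-driven firefly luciferase reporter; series mostly up to about 92 µM; nearly all actives have a fitted effect of over 15% in size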)
Procedure, shortened: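 Cells of a mouse NIH/3T3 clone stably expressing luciferase under the Gli1 transcriptional response element are exposed to test chemicals for 24 hr at 37 C. Pathway activation is detected as a rise in luminescence.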

[10] = target: Estrogen receptor beta (Homo sapiens) (UniProt Q92731); experiment: qHTS assay to identify small molecule agonists of the estrogen receptor beta (ER-beta) signaling pathway (AID 1259377; active = well fitted activation curve with a large enough effect in the signal ratio in the repeat runs, not every such curve was filed as active; the % refers to the signal ratio)
Procedure, shortened: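 A UAS-controlled beta-lactamase reporter in ER-beta-UAS-bla HEK293T cells reports receptor activation. Compounds act for 16 hr at 37C in 2% charcoal-stripped serum, and a FRET substrate is read by fluorescence after 2 hours.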

[11] = target: Estrogen receptor beta (Homo sapiens) (UniProt Q92731); experiment: qHTS assay to identify small molecule antagonists of the estrogen receptor beta (ER-beta) signaling pathway (AID 1259378; active = well fitted inhibition curve with a large enough effect in the signal ratio in the repeat runs, not every such curve was filed as active; the % refers to the signal ratio)
Procedure, shortened: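 Antagonist mode: compounds added to beta-lactamase reporter HEK293T ER-beta-UAS cells stimulated with E2 (1nM final), 16 hr at 37C. LiveBLAzer B/G FRET substrate, 2 hours room temperature, fluorescence read-out.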

[12] = qHTS assay to identify small molecule agonists of the androgen receptor (AR) signaling pathway in the presence of an antagonist - cell viability counter screen (AID 1259379);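 also: MDA-kb2 human breast cancer cells carrying an MMTV luciferase reporter; series mostly up to about 92 µM; nearly all actives have a fitted effect of over 25% in size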
Procedure, shortened: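 Cytotoxicity is assessed by CellTiter-Fluor in MDA-kb2 cells carrying an MMTV-driven luciferase reporter. Cells receive 3.0uM nilutamide plus compounds at 15 concentrations and incubate 16 hr at 37C without CO2 before fluorescence reading.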

[13] = qHTS assay to identify small molecule agonists of the estrogen receptor beta (ER-beta) signaling pathway - cell viability counter screen (AID 1259380); also: nearly all actives have a fitted effect of over 30% in size; also: potency is read from the fitted curve at half-maximal effect
Procedure, shortened: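 Cytotoxicity is measured in parallel with the reporter screen: after 16 hr compound exposure at 37C and a 2 hr LiveBLAzer step, CellTiter-Glo is added to the same ER-beta-UAS-bla HEK293T wells and luminescence read after 30 min.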

[14] = target: Androgen receptor (Homo sapiens) (UniProt P10275); experiment: qHTS assay to identify small molecule agonists of the androgen receptor (AR) signaling pathway in the presence of an antagonist (AID 1259381; calls by dose curve; also: nearly all actives have a fitted effect of over 15% in size)
Procedure, shortened: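 Agonist-mode confirmation screen: human MDA-kb2 cells stably expressing luciferase under an MMTV promoter bearing AR and GR response elements, co-treated with 3.0uM nilutamide (final). Luminescence measured after 16hr compound incubation.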

[15] = qHTS assay to identify small molecule antagonists of the estrogen receptor beta (ER-beta) signaling pathway - cell viability counter screen (AID 1259382);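 also: HEK293T cells carrying ER-beta-UAS-bla reporter stimulated with estradiol; series mostly up to about 92 µM; nearly all actives have a fitted effect of over 55% in size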
Procedure, shortened: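 Cytotoxicity counter screen multiplexed with the beta-lactamase antagonist assay: GripTite HEK293T ER-beta-bla cells were treated 16 hr with test chemicals in the presence of 1nM 17-beta-estradiol, and viability was measured by CellTiter-Glo.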

[16] = target: Estrogen receptor (Homo sapiens) (UniProt P03372); experiment: qHTS assay to identify small molecule agonists of the estrogen receptor alpha (ER-alpha) signaling pathway in the presence of an antagonist (AID 1259383; calls by dose curve; also: top concentration of the series differs between compounds; nearly all actives have a fitted effect of over 15% in size)
Procedure, shortened: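 Agonist-mode confirmation in the presence of the ER antagonist ICI-182,780 at 10.0nM final. Breast-derived VM7Luc4E2 reporter cells were exposed to compounds for 22hr, and ERE-driven luciferase was quantified by luminescence.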

[17] = qHTS assay to identify small molecule agonists or antagonists of the thyroid stimulating hormone receptor (TSHR) signaling pathway - wild type cell line counter screen (AID 1259384; calls by dose curve)
Procedure, shortened: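 Counter screen in untransfected Hek293: compounds (15-point titration, triplicate) plus phosphodiesterase inhibitor Ro20-1724 added after 18 h plating; 30 min RT. Intracellular cAMP via competitive d2/cryptate immunoassay, 1 h incubation.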

[18] = target: Estrogen receptor (Homo sapiens) (UniProt P03372); experiment: qHTS assay to identify small molecule antagonists of the estrogen receptor alpha (ER-alpha) signaling pathway using the BG1 cell line in the presence of 0.1 nM 17-beta-estradiol (AID 1259244); also: nearly all actives have a fitted effect of over 50% in size; also: potency is read from the fitted curve at half-maximal effect
Procedure, shortened: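 Antagonist mode: compounds in DMSO are pinned onto VM7Luc4E2 reporter cells, 0.1 nM final 17beta-estradiol is added, and after 22 h at 37C luciferase luminescence is measured with ONE-Glo.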

[19] = qHTS assay to identify small molecule antagonists of the sonic hedgehog signaling (Shh) pathway (AID 1259369; calls by dose curve; also: nearly all actives have a fitted effect of over 45% in size; also: potency is read from the fitted curve at half-maximal effect)
Procedure, shortened: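 Cells are plated and held 4hr at 37 C, compounds (DMSO) are pinned in, conditioned medium is added to stimulate the pathway, and after 24hr luciferase reagent is added for 30min before luminescence is read.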

Measured: Potency

Androgen receptor (Homo sapiens), sequence (P10275 whole entry, looked up): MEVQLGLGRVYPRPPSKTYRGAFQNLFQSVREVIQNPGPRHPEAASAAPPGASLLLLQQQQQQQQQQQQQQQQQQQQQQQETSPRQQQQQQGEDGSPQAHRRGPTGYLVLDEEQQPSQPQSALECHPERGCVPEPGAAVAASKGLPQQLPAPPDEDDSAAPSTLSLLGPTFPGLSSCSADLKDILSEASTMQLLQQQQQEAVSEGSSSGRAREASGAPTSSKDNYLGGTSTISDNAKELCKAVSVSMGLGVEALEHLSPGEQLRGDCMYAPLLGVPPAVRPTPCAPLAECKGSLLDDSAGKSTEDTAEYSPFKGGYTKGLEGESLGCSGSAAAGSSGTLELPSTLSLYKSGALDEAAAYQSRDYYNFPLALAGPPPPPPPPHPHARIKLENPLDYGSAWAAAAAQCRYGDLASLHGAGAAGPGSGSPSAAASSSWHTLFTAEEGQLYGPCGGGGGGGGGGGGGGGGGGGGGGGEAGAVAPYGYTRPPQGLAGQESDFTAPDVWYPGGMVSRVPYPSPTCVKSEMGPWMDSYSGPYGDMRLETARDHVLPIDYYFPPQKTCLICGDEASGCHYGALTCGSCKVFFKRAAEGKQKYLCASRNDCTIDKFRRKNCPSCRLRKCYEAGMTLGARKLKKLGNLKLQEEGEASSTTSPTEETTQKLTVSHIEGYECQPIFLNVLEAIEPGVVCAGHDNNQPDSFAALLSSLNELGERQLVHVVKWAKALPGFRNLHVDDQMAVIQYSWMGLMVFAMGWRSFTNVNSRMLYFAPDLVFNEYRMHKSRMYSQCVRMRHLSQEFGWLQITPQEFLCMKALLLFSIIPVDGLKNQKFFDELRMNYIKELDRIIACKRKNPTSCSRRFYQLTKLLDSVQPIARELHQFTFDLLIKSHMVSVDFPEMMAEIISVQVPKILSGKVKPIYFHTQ
Estrogen receptor beta (Homo sapiens), sequence (Q92731 whole entry, looked up): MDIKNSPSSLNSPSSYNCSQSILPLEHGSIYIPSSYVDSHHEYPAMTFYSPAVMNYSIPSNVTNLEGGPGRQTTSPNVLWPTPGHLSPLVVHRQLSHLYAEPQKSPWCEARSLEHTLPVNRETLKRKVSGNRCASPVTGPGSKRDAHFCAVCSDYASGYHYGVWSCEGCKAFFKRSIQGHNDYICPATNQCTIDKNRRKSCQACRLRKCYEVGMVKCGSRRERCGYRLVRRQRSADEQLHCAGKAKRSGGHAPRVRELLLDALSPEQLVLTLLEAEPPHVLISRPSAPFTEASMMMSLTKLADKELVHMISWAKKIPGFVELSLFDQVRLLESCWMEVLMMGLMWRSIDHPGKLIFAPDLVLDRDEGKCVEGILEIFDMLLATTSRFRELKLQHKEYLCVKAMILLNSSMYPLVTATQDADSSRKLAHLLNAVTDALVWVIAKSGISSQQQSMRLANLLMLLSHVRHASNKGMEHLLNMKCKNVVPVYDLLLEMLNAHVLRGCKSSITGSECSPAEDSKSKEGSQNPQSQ
Estrogen receptor (Homo sapiens), sequence (P03372 whole entry, looked up): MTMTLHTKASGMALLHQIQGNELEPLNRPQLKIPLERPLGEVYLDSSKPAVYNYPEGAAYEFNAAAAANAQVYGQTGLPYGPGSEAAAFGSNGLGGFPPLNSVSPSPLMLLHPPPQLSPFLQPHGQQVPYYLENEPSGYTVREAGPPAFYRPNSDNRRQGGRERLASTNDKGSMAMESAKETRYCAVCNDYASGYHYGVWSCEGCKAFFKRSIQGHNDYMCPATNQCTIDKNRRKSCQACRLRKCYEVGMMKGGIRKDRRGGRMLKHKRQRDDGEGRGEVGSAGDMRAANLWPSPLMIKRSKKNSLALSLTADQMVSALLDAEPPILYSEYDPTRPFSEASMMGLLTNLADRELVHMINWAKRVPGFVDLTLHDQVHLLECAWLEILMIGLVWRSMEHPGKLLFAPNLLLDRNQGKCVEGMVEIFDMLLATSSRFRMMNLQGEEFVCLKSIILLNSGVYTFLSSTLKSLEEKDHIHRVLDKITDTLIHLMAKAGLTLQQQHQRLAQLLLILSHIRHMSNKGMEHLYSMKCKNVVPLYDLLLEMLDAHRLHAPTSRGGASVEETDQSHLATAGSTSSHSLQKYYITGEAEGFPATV

CC(C)CCCCCCc1ccc(OCCOCCO)cc1
inactive: [1] | [2] | [3] | [4] | [5] | [6] | [7] | [8] | [9] | [10] | [11] | [12] | [13] | [14] | [15] | [16] | [17]

CCCCCCn1c(=O)c2c(ncn2C)n(C)c1=O
inactive: [1] | [2] | [3] | [4] | [18] | [5] | [7] | [8] | [9] | [19] | [10] | [11] | [12] | [14] | [15] | [16] | [17]

OCCN(CCO)CCN(CCO)CCO
inactive: [1] | [2] | [3] | [4] | [18] | [5] | [8] | [9] | [19] | [10] | [11] | [12] | [13] | [14] | [15] | [16] | [17]

CN1CCN(C2=Nc3cc(F)ccc3Cc3ccccc32)CC1
active: [4] 16.8 µM
inactive: [1] | [2] | [3] | [5] | [6] | [9] | [12] | [14] | [16] | [17]

COC(C)CCO (stereo not given)
inactive: [1] | [2] | [3] | [4] | [5] | [6] | [8] | [9] | [19] | [12] | [13] | [14] | [15] | [17]

CC1(O)CSC(C)(O)CS1 (stereo not given)
inactive: [1] | [2] | [3] | [4] | [6] | [7] | [8] | [9] | [19] | [10] | [11] | [12] | [13] | [14] | [15] | [16]
active: [5] 21.7 µM

CC1=C2[C@H](/C=C(\C)C(=O)O)CC[C@@H](C)[C@H]2CC1
inactive: [1] | [2] | [3] | [5] | [6] | [10] | [12] | [14] | [16] | [17]
active: [4] 31.8 µM | [18] 63.4 µM | [19] 56.5 µM | [13] 25.2 µM

Cc1cc2nc(N)sc2cc1C
active: [5] 0.276 µM | [13] 30.9 µM
inactive: [1] | [2] | [3] | [4] | [6] | [7] | [8] | [19] | [12] | [14] | [17]
